Pol eta inh: qHTS for Inhibitors of Polymerase Eta | DNA polymerase eta (Homo sapiens), Q9Y253 | recombinant Pol eta, fluorescent DNA replication assay | Potency, µM (highest dose often 114 µM), for the others: at the highest dose activity change, negative = inhibition, most hits filed as inhibitors | actives 1.2% (n = 390,000); note: potency is the fitted concentration of half-maximal effect; % is set by controls: 0 for no effect and ±100 for the full control effect
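Pol eta at 10 nM preincubated with compounds 15 min at room temperature; reaction started with fluorescent substrate (50 nM final) and read kinetically at 0 and 10 min.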
Pol kappa inh: qHTS for Inhibitors of Polymerase Kappa; actives 0.53% (n = 400,000); purified Pol kappa, fluorescent DNA synthesis assay, 10 min; Potency, µM (series often up to 107 µM), inactives show at the highest dose activity, negative = inhibition, most hits filed as inhibitors; DNA polymerase kappa (Homo sapiens), Q9UBT6; note: potency is the fitted concentration of half-maximal effect; % is set by controls: 0 for no effect and ±100 for the full control effect
Target sequence (Q9UBT6 whole entry, looked up): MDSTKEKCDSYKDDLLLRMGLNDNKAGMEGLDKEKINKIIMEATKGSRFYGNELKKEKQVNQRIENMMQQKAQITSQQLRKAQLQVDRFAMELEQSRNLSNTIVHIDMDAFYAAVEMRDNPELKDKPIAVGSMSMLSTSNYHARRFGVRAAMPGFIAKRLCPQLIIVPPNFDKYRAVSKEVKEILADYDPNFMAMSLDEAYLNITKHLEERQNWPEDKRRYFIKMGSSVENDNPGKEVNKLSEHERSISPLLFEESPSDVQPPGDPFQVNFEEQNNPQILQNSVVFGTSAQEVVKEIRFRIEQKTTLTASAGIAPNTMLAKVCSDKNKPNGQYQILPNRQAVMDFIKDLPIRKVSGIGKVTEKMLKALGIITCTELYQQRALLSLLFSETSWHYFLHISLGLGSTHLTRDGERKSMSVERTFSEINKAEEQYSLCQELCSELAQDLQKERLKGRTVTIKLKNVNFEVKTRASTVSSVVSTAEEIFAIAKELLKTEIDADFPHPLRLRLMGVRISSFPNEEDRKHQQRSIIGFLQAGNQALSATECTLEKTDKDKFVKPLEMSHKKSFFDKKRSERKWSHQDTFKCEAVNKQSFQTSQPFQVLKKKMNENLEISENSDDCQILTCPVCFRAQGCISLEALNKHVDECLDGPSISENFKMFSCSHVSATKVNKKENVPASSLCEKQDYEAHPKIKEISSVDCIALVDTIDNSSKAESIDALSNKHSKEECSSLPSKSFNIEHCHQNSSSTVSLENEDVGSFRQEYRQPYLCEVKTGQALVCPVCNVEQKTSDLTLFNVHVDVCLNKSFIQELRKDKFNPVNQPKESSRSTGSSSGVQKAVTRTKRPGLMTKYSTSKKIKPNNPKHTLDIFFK
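Here, compound and 10 nM enzyme are combined for 15 min at room temperature; adding 50 nM substrate (final) starts DNA synthesis, tracked by fluorescence at 0 and 10 min against buffer-only wells.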
PI5P4Ka inh: qHTS for Inhibitors of phosphatidylinositol 5-phosphate 4-kinase (PI5P4K); Phosphatidylinositol 5-phosphate 4-kinase type-2 alpha (Homo sapiens), P48426; PI5P4Kalpha enzyme, ADP-Glo luminescence, 60 min; hits give low values; max response, %; actives 1.2% (n = 330,000); AID 652105, 2013; active = max response of -50% or lower; inconclusive = between -30% and -50%; inactive = -30% or higher; note: value at the top dose of about 77 µM; % is set by controls: 0 for no effect and ±100 for the full control effect
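Controls without substrate or without enzyme flank wells where PI5P4Kalpha converts substrate using 5 microM ATP (final). Incubation lasts 60 minutes at room temperature; ADP formed is read by ADP-Glo luminescence.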
POLI inh: qHTS for Inhibitors of Polymerase Iota. actives 1% (n = 390,000). Potency, µM (doses to about 115 µM), for inactives: top-dose activity, negative = inhibition, usual class: inhibitors. DNA polymerase iota (Homo sapiens), Q9UNA4. Pol iota fluorescent replication assay, 10 min; note: potency is the fitted concentration of half-maximal effect
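Pol iota at 10 nM preincubated 15 min with compounds at room temperature; reaction started with fluorescent substrate, 50 nM final. Fluorescence read kinetically at 0 and 10 min; buffer-only wells as negative control.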
POLB inh: qHTS Assay for Inhibitors of DNA Polymerase Beta | P06746 | Pol beta primer extension/strand displacement, fluorescence kinetic | Potency, µM (doses to about 114 µM), for the others: top-dose activity change, negative = inhibition, hits mostly inhibitors | actives 1.3% (n = 340,000) | AID 485314, 2010; note: potency is the fitted concentration of half-maximal effect; % is set by controls: 0 for no effect and ±100 for the full control effect
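Values derive from four-parameter Hill fits of normalized kinetic data: reads at 0 and 10 min following addition of 50 nM substrate to 10 nM Pol beta preincubated 15 min with compound.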
12-LOX inh: Primary qHTS assay for inhibitors of human arachidonate 12S-lipoxygenase (ALOX12): Round 2; Polyunsaturated fatty acid lipoxygenase ALOX12 (Homo sapiens), P18054; purified 12hLO, xylenol orange hydroperoxide absorbance; Potency, µM (series often up to 108 µM), without a hit: at the highest dose activity change, negative = inhibition, usual class: inhibitors; actives 1.1% (n = 580,000); note: potency is the fitted concentration of half-maximal effect; % is set by controls: 0 for no effect and ±100 for the full control effect
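Purified human 12hLO at 150 nM in 25 mM Hepes, 0.01% Triton X-100, pH 7.0, preincubated 15 min at room temperature with compound. Reaction started with 40 uM arachidonic acid, 30 min at room temperature. Hydroperoxide measured by Fe-xylenol orange, 573/405 nm absorbance ratio.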
An asterisk follows results filed as active; [ ] = dose if it differs, or a comment. The list is not random: actives were taken first. Their share in the collection is about 2.9%. Unless noted, calls come from the whole dose curve; as a rule, active = well fitted inhibition curve with a large enough effect; inconclusive = small, poorly fitted or top-dose-only effect, or another doubt; inactive = no such curve, though single readings can be large or run the other way.

How did CCOC(=O)c1cnc(Cc2ccccc2)[nH]c1=O do in these assays?
Pol eta inh: -18.7%; Pol kappa inh: -12.7%; PI5P4Ka inh: -1.9; POLI inh: 20.4%; POLB inh: 0.8%; 12-LOX inh: 26.9%

What do the screens show for `O=C(CCN1CCN(c2ccccc2)CC1)N/N=C/c1ccc([N+](=O)[O-])o1`?
Pol eta inh: inconclusive; Pol kappa inh: -7.3%; PI5P4Ka inh: -18.1; POLI inh: inconclusive; POLB inh: 70.8µM*; 12-LOX inh: inactive

How did CCOC(=O)C(Cc1ccccc1)(Nc1ccccc1OC)C(O)c1ccc(C#N)cc1 (centres undefined) do in these assays?
12-LOX inh: -0.3%

How did O=C(O)Cc1ccccc1C(=O)O do in these assays?
Pol eta inh: -18.6%; Pol kappa inh: -5.7%; POLI inh: 8.2%; POLB inh: 0.4%; 12-LOX inh: -21.3%

What do the screens show for `CCc1nc2cc(NC(=O)Cn3c(C)nc4ccccc4c3=O)ccc2o1`?
12-LOX inh: 2.0%

Results for CCOc1ccc(CNC(=O)c2cc3c(=O)n(Cc4cccs4)ccc3nc2C)cc1 ?
Pol eta inh: 15.9%; Pol kappa inh: 12.3%; POLI inh: inconclusive; POLB inh: 12.6µM*; 12-LOX inh: -24.3%

How did Cc1ccccc1COc1cccc(CNc2ccccc2)c1 do in these assays?
12-LOX inh: 90.5%

What do the screens show for `S=C(NCCc1ccccc1)Nc1ccccn1`?
Pol eta inh: -15.4%; Pol kappa inh: -11.5%; PI5P4Ka inh: -11.6; POLI inh: 19.1%; POLB inh: -3.0%; 12-LOX inh: 22.4µM*

Results for C/C=C\C=C/C(=O)Nc1cccc(C2=NOC3(C2)C[C@@H](C(N)=O)N(C(=O)/C=C/CC)C3)c1 (some centres undefined) ?
Pol eta inh: 22.4µM*; Pol kappa inh: inconclusive; PI5P4Ka inh: -64.9*; POLI inh: 28.2µM*; POLB inh: 5.2%

Results for NC(=O)CCN(C(=O)c1cccc(C(F)(F)F)c1)c1ccccc1 ?
12-LOX inh: -32.0%

Results for O=C(COC(=O)c1ccco1)Nc1nc2ccc([N+](=O)[O-])cc2s1 ?
Pol eta inh: -7.6%; Pol kappa inh: -17.1%; PI5P4Ka inh: -53.6*; POLI inh: -10.9%; POLB inh: inconclusive; 12-LOX inh: 12.3%

Results for CCOc1ccc(NC(=O)CSc2nc(-c3ccc(OC)cc3)nc3c2Cc2c(CO)cnc(C)c2O3)cc1 ?
Pol eta inh: -2.4%; Pol kappa inh: -3.2%; POLI inh: inconclusive; POLB inh: 39.8µM*; 12-LOX inh: -16.3%

How did COc1ccc(-n2c(NC(=O)c3ccc(Br)o3)c(C#N)c3nc4ccccc4nc32)cc1 do in these assays?
POLB inh: 31.6µM*

Results for COC(=O)c1c(Cl)c(C)nc2c1c(C)nn2C ?
12-LOX inh: -2.4%

How did CCN(CC)CCOC(=O)c1ccc(N/C=C(/C#N)c2nc(-c3ccc(OC)cc3)cs2)cc1 do in these assays?
Pol eta inh: 1.8%; Pol kappa inh: -11.7%; PI5P4Ka inh: -68.6*; POLI inh: 33.3%; POLB inh: inconclusive; 12-LOX inh: inconclusive

Results for CCOc1cc(/C=C2/SC(=S)N(CC(=O)O)C2=O)ccc1OC(=O)c1cccs1 ?
Pol eta inh: inconclusive; Pol kappa inh: -2.9%; PI5P4Ka inh: -2.5; POLI inh: inconclusive; POLB inh: -22.1%; 12-LOX inh: inconclusive

Results for COc1ccc2c(C(F)(F)F)cc(=S)[nH]c2c1 ?
12-LOX inh: 35.5µM*

How did COc1ccc(NC(=O)CSc2nc(-c3ccco3)nc3cc(=O)[nH]n23)cc1 do in these assays?
Pol eta inh: inconclusive; Pol kappa inh: inconclusive; POLI inh: 79.4µM*; POLB inh: 25.1µM*; 12-LOX inh: -13.6%

Results for Cc1ccc2c(=O)cc(C(=O)N(Cc3ccccc3)Cc3ccco3)oc2c1 ?
12-LOX inh: -35.4%

How did CS(=O)(=O)N1CCC(NS(=O)(=O)c2ccc(F)cc2Cl)CC1 do in these assays?
12-LOX inh: -23.9%

What do the screens show for `CN1C[C@H](C(=O)Nc2cccc(F)c2)C[C@H]1c1cccc(C(F)(F)F)c1`?
12-LOX inh: 20µM*

Results for CC(C)n1c(=O)[nH][nH]c1=S ?
Pol eta inh: -2.7%; Pol kappa inh: -0.1%; PI5P4Ka inh: -102.9*; POLI inh: 71.8%; POLB inh: 1.1%; 12-LOX inh: 35.5µM*

How did COc1ccc(-c2nc3cc(NC(C)=O)ccc3o2)cc1OC do in these assays?
12-LOX inh: 39.2%

How did Cc1nc2c(C(=O)NCCc3ccccc3)c[nH]n2c(=O)c1Cc1ccc(F)cc1Cl do in these assays?
Pol eta inh: -30.0%; Pol kappa inh: -22.3%; POLI inh: inconclusive; POLB inh: 79.4µM*; 12-LOX inh: -23.3%

How did Cc1occc1-c1nnc(SCC(=O)NC(C)(C)C)n1CC(C)C do in these assays?
Pol eta inh: -13.2%; Pol kappa inh: -3.4%; PI5P4Ka inh: -0.3; POLI inh: 27.4%; POLB inh: 10.2%; 12-LOX inh: -3.4%

Results for O=C(O)c1ccc(-n2ncc3c2/C(=C/c2cccc([N+](=O)[O-])c2)CC3)cc1 ?
Pol eta inh: 50.1µM*; Pol kappa inh: -9.4%; PI5P4Ka inh: -23.0; POLI inh: inconclusive; POLB inh: 0.6%; 12-LOX inh: -11.9%

Results for CCOc1ccc2oc(C(=O)N3CCN(c4ccccn4)CC3)c(C)c2c1 ?
Pol eta inh: 20µM*; Pol kappa inh: -9.1%; PI5P4Ka inh: -25.5; POLI inh: inconclusive; POLB inh: inconclusive; 12-LOX inh: inactive

Results for CS(=O)(=O)N1CCN(Cc2nc3ccsc3c(=O)[nH]2)CC1 ?
12-LOX inh: -8.9%

How did CNC(=O)CN(C)Cc1cc(Cl)ccc1OCC(O)CN1CCCCCC1 (centres undefined) do in these assays?
12-LOX inh: 74.4%

What do the screens show for `CCc1c(C)sc(NC(=S)Nc2cccnc2)c1C(=O)OC`?
Pol eta inh: -19.7%; Pol kappa inh: 0.9%; PI5P4Ka inh: -3.5; POLI inh: 159.3%; POLB inh: -2.3%; 12-LOX inh: -24.2%
